By inhibition is commonly meant the relative decrease from the control value, in per cent.

SMILES strings stand for the structures. Values joined by “and” are separate entries in the source; they are usually repeats but may differ in a detail not shown here. Equal values may be shown once. Among all 200,000 compounds or so, about 18,000 (9%) were called active. This is one part of a sample in which actives are shown more often than they occur. Unmarked numbers belong to inactive results. Rule as the data show it: active = inhibition above about 50%; inactive = the rest.

Here are results for 67 compounds from PubChem BioAssay AID1063 (University of Pittsburgh Molecular Library Screening Center, 2008).

A short description of the experiment: Leishmania major promastigote growth inhibition, primary screen (AID 1063).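 Also: promastigotes grown with compound for 44 hours at 28 °C.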 Particulars: Leishmania major promastigotes, resazurin fluorescence viability; at 10 µM; active compounds read high.
As to `CCC1CCCCN1S(=O)(=O)Cc1ccccc1Cl` (configuration not stated), the inhibition was 3.99%.

With `O=C(COc1ccc([N+](=O)[O-])cc1)Nc1ccc(N2CCCC2)cc1`, the inhibition was 86.2% (active).

Consider `CCOC(=O)/C(C#N)=C/c1cn(CCC(=O)O)nc1-c1ccc(Br)cc1`, for which the inhibition was -8.02%.

Regarding `CN(c1ccccc1)S(=O)(=O)c1ccc(Cl)c(C(=O)OCC(=O)N2CCOCC2)c1`, the inhibition was 1.28%.

Turning to `O=C(NC1CCCCC1)C1CCCN(S(=O)(=O)c2ccc(Br)s2)C1` (configuration not stated), the inhibition is 12.5%.

Take `CCn1c(SCc2ccc(C)cc2)nnc1-c1nn(-c2ccccc2)ccc1=O`: the inhibition is 5.13%.

In the case of `O=C(CCCNS(=O)(=O)c1cccc2nsnc12)NCCN1CCN(c2ccccc2F)CC1`, the inhibition is -3.45%.

Turning to `CCc1ccc(CNC(=O)C2CCCN(c3nc4ccccc4o3)C2)cc1` (configuration not stated), the inhibition is 0.6%.

With `CC(C)(C)NC(=O)NC(=O)COC(=O)C1(C)CC1(Cl)Cl` (configuration not stated), the inhibition was 0.27%.

With `Cc1ccc(CN2CCN(Cc3ccc(OCCO)cc3)CC2CCO)o1` (configuration not stated), the inhibition was -4.28%.

As to `Cc1ccc(C(=O)C[n+]2cc(-c3ccccc3)n3c2CCCCC3)cc1`, the inhibition was 101% (active) and 100% (active).

With `CCNS(=O)(=O)c1ccc(NC(=O)c2cncc(Br)c2)cc1`, the inhibition is 50.3% (active).

`COc1ccccc1CC(NC(C)=O)C(=O)NC1CCN(C(=O)Nc2ccccc2Cl)CC1` (configuration not stated): the inhibition is -3.45%.

For the compound `CC(C)CC(=O)N/C(N)=N/c1nc2ccccc2s1`, the inhibition is 95.3% (active).

In the case of `COc1ccc(-c2csc(-c3cccs3)n2)cc1OC`, the inhibition is 0.19%.

Turning to `CCCCn1c(CCCNC(=O)CC)nc2ccccc21`, the inhibition is 12.4%.

`Cc1cccc(NC(=O)c2cc([N+](=O)[O-])ccc2N2CCN(C)CC2)c1`: the inhibition is -0.64%.

`COC(=O)c1cc(C(=O)CSc2nc(C)cc(C)n2)ccc1O`: the inhibition was -2.37%.

Regarding `N#C/C(=C(\O)CCl)c1nnc2n1CCCCC2`, the inhibition is -1.52%.

Take `COc1ccc(C2CC(c3cccs3)=NN2C(=O)CSc2nnc(N)s2)cc1OC` (configuration not stated): the inhibition is 2.75%.

With `CCOc1ccccc1NC(=O)Nc1cc(OC)ccc1OC`, the inhibition is -3.92%.

With `O=C(C1CC1)N1N=C2CCCCC2C1(O)C(F)(F)F` (configuration not stated), the inhibition was -9.92%.

Consider `CCN(CC)S(=O)(=O)c1ccc(N(C)CCc2ccc(OC)c(OC)c2)nc1`, for which the inhibition is 20.7%.

`Cc1nnnn1/C(=C\c1ccccc1)C(=O)OCC(=O)N1CC2(C)CC1CC(C)(C)C2` (configuration not stated): the inhibition is 100% (active).

For `CCOc1c(CNCc2ccc(C(=O)O)cc2)cccc1OC`, the inhibition was -5.92%.

As for `Cc1cccc(C(=O)NNC(=O)c2cccc([N+](=O)[O-])c2)c1`, the inhibition is 4.56%.

Regarding `Cc1ccccc1OCCOc1ccc([N+](=O)[O-])cc1/C=N/n1cnnc1`, the inhibition was 37.6%.

Turning to `COc1ccc(/C=N/Nc2nc3ccccc3c(=O)[nH]2)cc1`, the inhibition is 36.7%.

For `Cc1cc(N2CCN(C)CC2)nc2ccc(NC(=S)N3CCOCC3)cc12`, the inhibition is 6.8%.

Regarding `Cc1cc(=O)oc(C)c1C(=O)NCCN(C)Cc1ccccc1`, the inhibition is 9.38%.

`c1ccc2c(NC3C4CC5CC(C4)CC3C5)nc(N3CCOCC3)nc2c1` (configuration not stated): the inhibition is 69.9% (active).

In the case of `C/C(CC(=O)Nc1cccc(C(F)(F)F)c1)=N\NC(=O)C(=O)NCC(C)C`, the inhibition is -8.72%.

Regarding `O=C(Nc1ccc2cn[nH]c2c1)c1ccc(S(=O)(=O)N2CCOCC2)cc1`, the inhibition is -3.16%.

As for `COc1cc(-c2nnn(CC(=O)NCc3ccccc3)n2)cc(OC)c1OC`, the inhibition is 16.3%.

As to `Nc1ccc(Cl)c(S(=O)(=O)Nc2ccccc2Cl)c1`, the inhibition is 1.56%.

Take `COc1ccc(/C(=N\O)c2nccc3cc(OC)c(OC)cc23)cc1OC`: the inhibition was 3.01%.

For `O=C(CSc1nnc(-c2c[nH]c3ccccc23)n1-c1ccc(F)cc1)NCc1ccco1`, the inhibition is 52.5% (active).

For `Cc1cccc(-n2c(N)c(C(=O)N3CCN(C)CC3)sc2=S)c1`, the inhibition is 9.91%.

Take `Cc1ccc(Cl)c(NC(=O)CN(C)CC(=O)Nc2ccc(F)c(F)c2F)c1Cl`: the inhibition is 0.59%.

Take `O=[N+]([O-])c1cc(S(=O)(=O)CCCN2CCOCC2)ccc1F`: the inhibition is 1.38%.

Consider `COCCNC(=S)Nc1cc(S(=O)(=O)N2CCOCC2)ccc1N1CCCCC1`, for which the inhibition is -2.67%.

For `Cc1ccc(C(=O)N2CCCCCC2)cc1Br`, the inhibition is 1.69%.

Turning to `O=C(CSc1nnnn1-c1ccc(O)cc1)N1N=C(c2ccc3ccccc3c2)CC1c1ccccc1` (configuration not stated), the inhibition is 99.8% (active).

As to `COc1cccc(N2CC(C(=O)Nc3c(C)cccc3C)CC2=O)c1` (configuration not stated), the inhibition is 2.01%.

With `Cc1ccc(-c2nn(-c3ccccc3)cc2CN(Cc2ccccc2)C(=O)CCC(=O)O)o1`, the inhibition is -2.65%.

Consider `O=C(NCCc1ccccc1)c1ccc(OCCOc2ccccc2)cc1`, for which the inhibition was -1.38%.

Regarding `Cc1cc(OC(=O)c2ccccc2Cl)ccc1N1C(=O)CCC1=O`, the inhibition was -6.74%.

For `Cc1ccc2cc(CN(c3ccc(C)c(C)c3)S(C)(=O)=O)c(=O)[nH]c2c1`, the inhibition was 9.29%.

As to `CC(=O)Nc1ccc(NC(=O)CSc2nnc(COc3ccccc3C)n2CC2CCCO2)cc1` (configuration not stated), the inhibition is -3.47%.

For the compound `C=CCn1nc(-c2ccccc2)c2c(C)onc2c1=O`, the inhibition is 2.35%.

With `OCC1(CCOc2ccccc2)CCN(Cc2cn[nH]c2-c2ccccc2)CC1`, the inhibition is -2.84%.

In the case of `N#Cc1cccc(Nc2c3c(nc4ccccc24)CCCC3)c1`, the inhibition was 86.9% (active).

As for `CC(C)C(O)C1CCN(Cc2nc(Cc3ccccc3Cl)no2)CC1` (configuration not stated), the inhibition is 1.45%.

As for `Cc1ccccc1OCc1nnc(SCC(=O)N2c3ccccc3Sc3ccc(Cl)cc32)o1`, the inhibition was 11.3%.

In the case of `O=C(CCc1ccccc1)NCc1cccnc1`, the inhibition is -1.64%.

Regarding `CCCOCC(O)CC(CC)C(=O)NNC(=S)Nc1ccccc1` (configuration not stated), the inhibition is -2.02%.

For `COc1ccc(OC)c(NC(=O)CSc2nc3cccnc3n2C)c1`, the inhibition was -3.05%.

Regarding `COc1cccc(-c2nn(C)c3sc(C(=O)N4CCN(c5ccccc5)CC4)cc23)c1`, the inhibition is 20.1%.

Regarding `O=C(CCC1CCCN(C(=O)Cc2ccc(F)cc2)C1)N1CCN(c2ccccn2)CC1` (configuration not stated), the inhibition is 0.87%.

For `CC1CCN(c2ccc([N+](=O)[O-])cc2C(N)=O)CC1`, the inhibition was -3.26%.

Regarding `COc1ccc(C=Nc2cccc3ncccc23)cc1`, the inhibition was -0.39%.

`CC(=O)/C(=N\Nc1ccc(Cl)cc1Cl)Sc1cccc2cccnc12`: the inhibition is 96.8% (active).

Turning to `CCOC(=O)Cc1csc(SCC(=O)NC(C)C23CC4CC(CC(C4)C2)C3)n1` (configuration not stated), the inhibition was 98.6% (active).

With `Cc1ccc(-n2c(=O)c(C#N)cc3c(=O)n4ccccc4nc32)cc1C`, the inhibition was 2.63%.

Regarding `COc1cc(CN2CCN(Cc3ccc(C)cc3)CC2)c([N+](=O)[O-])cc1OC`, the inhibition was 53.4% (active).

Take `O=C(c1cn2ccccc2n1)N1CCc2c([nH]c3ccccc23)C1c1ccccn1` (configuration not stated): the inhibition was 13.8%.

As for `CCN1C(=O)/C(=C2\SC(N3CCCCC3)=NC2=O)c2ccccc21`, the inhibition was 74.1% (active).
